From PubChem BioAssay AID1847 (The Scripps Research Institute Molecular Screening Center, 2009) come the findings set out here.

A word on the inhibition: it is the share of the control response that was lost under treatment.

Hit rate of the full screen: of about 2,300 compounds, about 1,100 (48%) were called active. The set was probably picked from earlier hits. A selection follows. A number with no mark means an inactive call.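 How the source made its calls: active means inhibition above the mean inhibition of all tested sample wells plus 3 SD (cut at about 10% in these data); inactive means the rest.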

The target in the experiment is Luciferin 4-monooxygenase (Photinus pyralis) (UniProt P08659). Description: native FLuc enzyme inhibition – biochemical, luminescence, triplicate, artefact control for HSP90 inhibitor project, confirmation (AID 1847).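 Further: 0% = DMSO with luciferase and 100% = wells lacking luciferase.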 The conditions noted are these: purified native firefly luciferase, at 5.9 µM, stronger effect = higher value.
Sequence of Luciferin 4-monooxygenase (Photinus pyralis) (P08659 whole entry, looked up): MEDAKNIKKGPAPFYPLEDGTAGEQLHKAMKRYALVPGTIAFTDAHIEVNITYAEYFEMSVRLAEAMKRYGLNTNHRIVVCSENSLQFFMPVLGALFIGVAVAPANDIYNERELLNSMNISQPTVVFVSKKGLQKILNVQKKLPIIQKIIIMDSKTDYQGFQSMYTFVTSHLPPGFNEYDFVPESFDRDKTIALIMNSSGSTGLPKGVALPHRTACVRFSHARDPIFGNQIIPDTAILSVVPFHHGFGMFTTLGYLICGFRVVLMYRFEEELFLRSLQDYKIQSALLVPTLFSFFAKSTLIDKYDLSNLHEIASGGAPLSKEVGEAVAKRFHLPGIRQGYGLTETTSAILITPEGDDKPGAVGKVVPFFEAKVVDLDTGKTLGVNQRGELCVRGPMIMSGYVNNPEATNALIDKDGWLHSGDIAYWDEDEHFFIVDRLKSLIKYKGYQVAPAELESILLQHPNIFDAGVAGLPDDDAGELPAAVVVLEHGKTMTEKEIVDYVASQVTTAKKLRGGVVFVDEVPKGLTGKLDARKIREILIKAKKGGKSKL
Take `COc1cccc(-c2nc3ccc(N4CCN(C)CC4)cc3[nH]2)c1`: the inhibition is 38.9% (active).

On to `O=c1c2ccccc2nc(/C=C/c2ccco2)n1-c1ccccc1O`, for which the inhibition was 4.47%.
